Consider 21 compounds from PubChem BioAssay (NCI).

A short description of assay [1]: NCI Yeast Anticancer Drug Screen. Data for the rad50 strain (AID 155).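 Note: 0% = growth of vehicle-only cultures of the same strain.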 The settings on record: S. cerevisiae rad50 strain growth inhibition; at 50.0 µM; stronger effect = higher value. In a few lines:
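DNA repair mutant yeast, compound exposure, growth read-out; inhibition is taken relative to vehicle.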

Assay [2] is described as follows: NCI Yeast Anticancer Drug Screen. Data for the mec2-1 strain (AID 157). Particulars: S. cerevisiae mec2-1 strain, at 50.0 µM, stronger effect = higher value. In a few lines:
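Cells of the genetically defined mec2-1 yeast strain are incubated with test compound. Inhibition of growth is calculated against vehicle-treated controls.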

A short description of assay [3]: NCI Yeast Anticancer Drug Screen. Data for the sgs1 mgt1 strain (AID 161).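 Note: 0% = growth of cultures given vehicle only.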 Particulars: S. cerevisiae sgs1 mgt1 strain, at 50.0 µM, stronger effect = higher value. In a few lines: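 Mutant yeast exposed to compound; growth scored against vehicle-only wells.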
Assay [4] is described as follows: NCI Yeast Anticancer Drug Screen. Data for the cln2 rad14 strain (AID 165).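 Note: 0% = growth equal to vehicle treated cultures.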 The settings on record: S. cerevisiae cln2 rad14 strain, at 50.0 µM, stronger effect = higher value. Put shortly:
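The screen exposed genetically defined yeast (cln2 rad14) to test compounds and scored growth inhibition relative to vehicle-treated controls.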

Assay [5] can be described thus: NCI Yeast Anticancer Drug Screen. Data for the bub3 strain (AID 167). Particulars: S. cerevisiae bub3 mutant strain, at 50.0 µM, stronger effect = higher value. In a few lines: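 In this screen, a yeast mutant lacking normal mitotic checkpoint function is challenged with compound. Relative growth versus vehicle gives the inhibition value.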
Assay [6] can be described thus: NCI Yeast Anticancer Drug Screen. Data for the mlh1 rad18 strain (AID 175). The settings on record: S. cerevisiae mlh1 rad18 strain growth inhibition; at 50.0 µM; stronger effect = higher value. In a few lines:
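Compound-treated yeast growth, normalised to vehicle controls. Strain bears defined DNA repair mutations.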

SMILES strings stand for the structures. The panel holds about 79,000 compounds, 15% with a hit somewhere; the sample as a whole holds those more often. Values without a mark were called inactive. The source made the active and inactive calls. Cut-off read from the data, not from the text of the source: active = growth inhibition above about 70%; inactive = the rest.

On to `CCOC(=O)c1cnc2nc[nH]n2c1=O`, for which the growth inhibition was -52.8% in assay [1]; -54.5% in assay [2]; -11.2% in assay [3]; 11.6% in assay [4]; -67% in assay [5]; -36.5% in assay [6].
Regarding `O=NSC(c1ccccc1)(c1ccccc1)c1ccccc1`, the growth inhibition in assay [1] is 1.65%; in assay [2], -24.2%; in assay [3], 1.6%; in assay [4], -28.1%; in assay [5] it was -9.25%; in assay [6] it was 0%.
With `O=C(O)c1ccccc1NCn1c(=S)sc2ccccc21`, the growth inhibition was 63% in assay [1]; 45.8% in assay [2]; 60.6% in assay [3]; 5.5% in assay [4]; 43.8% in assay [5]; 53.9% in assay [6].
For `CC(C)(C)OC(=O)NC(CSCc1ccc(C(=O)c2ccccc2)cc1)C(=O)O` (stereo unspecified), the growth inhibition in assay [1] is -23.9%; in assay [2] it was -28.1%; in assay [3], -15.3%; in assay [4], 10.6%; in assay [5], -12.8%; in assay [6], -2.3%.
For the compound `CC(=O)OC1C(=O)OCC23CCC(C)=CC2OC2CC(OC(=O)/C=C/C=C/C(=O)OCCC1C)C3(C)C21CO1` (stereo unspecified), the growth inhibition in assay [1] is -35.5%; in assay [2] it was -4.45%; in assay [3], -31.3%; in assay [4], -4.4%; in assay [5], -22.6%; in assay [6] it was -19.6%.
Take `O=C1Nc2ccccc2N=NN1CCCl`: the growth inhibition in assay [1] was 22.2%; in assay [2], 6.4%; in assay [3] it was -2.85%; in assay [4], 1.85%; in assay [5] it was -7.3%; in assay [6] it was -18.4%.
In the case of `O=C1c2cccc([N+](=O)[O-])c2C(=O)c2cccc(Cl)c21`, the growth inhibition in assay [1] was 29.2%; in assay [2] it was 9.35%; in assay [3], -4.15%; in assay [4], -17.9%; in assay [5] it was 32.5%; in assay [6] it was 42.9%.
With `COC(=O)c1ccc(OC(=O)Nc2cccc(C(C)=O)c2)cc1`, the growth inhibition in assay [1] is 14.2%; in assay [2] it was 14.9%; in assay [3], 10.6%; in assay [4], -9.2%; in assay [5], 12.7%; in assay [6], 34.8%.
As to `CCOC(=O)c1c(C(=O)OC)nc2n1-c1ccccc1OC2`, the growth inhibition in assay [1] is -16.2%; in assay [2], -36.1%; in assay [3], -14.4%; in assay [4], -17.8%; in assay [5] it was -17.4%; in assay [6], -0.7%.
Consider `O=C(/C=C/c1ccco1)N1CCN(Cc2ccccc2)CC1`, for which the growth inhibition in assay [1] was 3.7%; in assay [2], 8.15%; in assay [3] it was 23%; in assay [4] it was 32.2%; in assay [5], 53%; in assay [6], 14.4%.
Consider `COC1OC(CN)C(O)C(O)C1O` (stereo unspecified), for which the growth inhibition in assay [1] is 0.15%; in assay [2], 12.1%; in assay [3], 2.35%; in assay [4] it was 28.2%; in assay [5] it was 5.7%; in assay [6], 43.2%.
For `[N-]=[N+]=Nc1ccc(NCCCCCC(=O)ON2C(=O)CCC2=O)c([N+](=O)[O-])c1`, the growth inhibition in assay [1] is 72% (active); in assay [2], 9.25%; in assay [3], 77.7% (active); in assay [4] it was 19.4%; in assay [5], 4.7%; in assay [6], 67%.
Consider `CCC(=O)NCCc1ccccc1`, for which the growth inhibition in assay [1] was -16.2%; in assay [2], 29.6%; in assay [3], 14.3%; in assay [4] it was -13.1%; in assay [5], -5.8%; in assay [6], -10.4%.
As to `CC1C(O)=C(O)c2ccccc2N1O` (stereo unspecified), the growth inhibition in assay [1] was -9.15%; in assay [2], -11.1%; in assay [3], -8.6%; in assay [4], 12.5%; in assay [5], -6.25%; in assay [6], -10.7%.
In the case of `COC1CC(C)OC(OC2C(C)/C=C/C(=O)OC(C)C(COC3OC(C)C(O)C(OC)C3OC)C3OC3/C=C/C(=O)C(C)(O)CC2C)C1O` (stereo unspecified), the growth inhibition was 1.55% in assay [1]; -5.25% in assay [2]; 3.55% in assay [3]; 1.5% in assay [4]; 5.25% in assay [5]; 5% in assay [6].
As for `CC(=O)NCCc1ccc(Cl)c(Cl)c1`, the growth inhibition in assay [1] is 13.6%; in assay [2], -4.25%; in assay [3], -5.95%; in assay [4], -0.6%; in assay [5], 3.35%; in assay [6] it was -3.3%.
Consider `Cc1ccc(-n2c(C)n[nH]c2=O)cc1`, for which the growth inhibition in assay [1] was -10.7%; in assay [2] it was -18%; in assay [3] it was -9.8%; in assay [4], 8%; in assay [5], -4.3%; in assay [6] it was 3.2%.
As to `Cc1ccc([B-]23OCC[N+]2(CNC(=O)c2ccccc2O)CCO3)cc1` (stereo unspecified), the growth inhibition is 25.6% in assay [1]; -4.4% in assay [2]; 4.1% in assay [3]; 3.6% in assay [4]; 4.05% in assay [5]; 12.8% in assay [6].
As to `O=C(O)CCNCCO`, the growth inhibition was -3.5% in assay [1]; 13.4% in assay [2]; 5.1% in assay [3]; -18.6% in assay [4]; 20.1% in assay [5]; 2.45% in assay [6].
With `CC(=O)Nc1c(C)ccc([N+](=O)[O-])c1C`, the growth inhibition was -3.2% in assay [1]; -2.2% in assay [2]; -9.7% in assay [3]; 5.95% in assay [4]; 2.7% in assay [5]; 13.5% in assay [6].
For the compound `CN(C)C=Nc1ccc([N+](=O)[O-])cc1`, the growth inhibition was -7.7% in assay [1]; -2.65% in assay [2]; -1.25% in assay [3]; -12.8% in assay [4]; -0.6% in assay [5]; -5.3% in assay [6].
